The list is not random: actives were taken first. Their share in the collection is about 4%.
esBAF inh = SWI/SNF esBAF complex inhibition; mouse ES cells, Bmi1-luciferase knock-in reporter, 24 h; 100% = twice the neutral-well signal; reporter increase, % at 12.5 µM; hit rate 2% among 350,000; AID 602393; in the data active = activation above about 40%; inconclusive = no clear call, values can overlap the other calls;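 note: a rise in the Bmi1 reporter signal indicates esBAF inhibition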
EBV LMP1 NFkB = inhibitors of Epstein-Barr LMP1-induced NF-kappaB reporter. hit rate 0.69% among 350,000. inhibition, % at 12.5 µM. LMP1-induced NF-kappaB luciferase reporter cells, luminescence. AID 504558; in the data active = inhibition above about 41%; inconclusive = no clear call, values can overlap the other calls
MITF act = MITF TRPM1 promoter activation in melanoma cells. SK-MEL-5 TRPM1-promoter luciferase, 24 h; % of positive control, neutral wells = 0. activation, % at 12.5 µM. hit rate 0.75% among 300,000;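 active = mean activation of at least 80% with every replicate also reaching 80%; inconclusive = mean reaches 80% but some replicate falls short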
C2C12 statin = suppressors of simvastatin-induced myotoxicity in C2C12 myotubes. ATP luminescence, 48 h; scaled: DMSO 0, geranylgeraniol control 100. rescue of ATP level, % at 7.49 µM. hit rate 0.78% among 330,000;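 active = mean ATP rescue above about 67%, or every replicate alone reaching that limit, limit read from the data, passing the limit was not always enough; inconclusive = no clear call, values can overlap the other calls; inactive = mean under the limit and some replicate under it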;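 note: myotubes were challenged with 10 µM simvastatin during compound exposure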
Wnt bcat act = activators of Wnt/beta-catenin signaling | Wnt/beta-catenin reporter cell assay, activator, plate reader | activation, % at 9.35 µM | hit rate 1.2% among 300,000 | AID 743398; in the data active = activation above about 30%, passing the limit was not always enough; inconclusive = no clear call, values can overlap the other calls
MITF TRPM1 inh = inhibitors of MITF-driven TRPM1 promoter in melanoma cells. AID 488899. SK-MEL-5 TRPM1 promoter luciferase, 24 h. hit rate 0.83% among 330,000. inhibition, % at 12.5 µM;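 active = mean inhibition across replicates of 60% or more, whatever share of single replicates reaches that level; inconclusive = some that reach 60%, reason not given; inactive = mean inhibition across replicates below 60%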
Hits are given with their value; – = inactive; ? = inconclusive; · = no result shown.

SMILES	esBAF inh	EBV LMP1 NFkB	MITF act	C2C12 statin	Wnt bcat act	MITF TRPM1 inh
Cc1cccc(CCNc2nc3ccc(C)cc3n3cnnc23)c1	46	–	–	–	–	–
Cc1cccc(Cc2nnc(CCC(=O)NCc3ccncc3C)o2)c1	–	–	–	–	–	–
COc1ccc(S(=O)(=O)NCCc2c(C)nn(C)c2Oc2ccccc2)cc1	–	–	–	–	–	–
Cc1ccc(-n2c(C)cc(C(=O)CSc3nncs3)c2C)cc1	·	–	–	·	·	–
CCN1CCN(S(=O)(=O)c2ccc(Cl)c(C(=O)N(C)C(c3ccccc3)c3ccccc3)c2)CC1	–	–	–	–	–	–
COCc1cc(=O)n2[nH]c(-c3ccccc3)cc2n1	–	–	·	–	–	–
Cc1ccc(C(=O)Nc2nnc(C)s2)cc1	·	–	–	·	–	–
O=C(c1ccc([N+](=O)[O-])cc1)N1CCN(Cc2ccccc2)CC1	–	59	–	–	–	–
CCOC(=O)c1cc(OCC)c2c(ccc3cc(OC)ccc32)n1	–	–	·	–	–	·
COc1cc2sc3ccc(C#Cc4ccc(N)cc4)cc3c(=O)c2cc1OC	–	–	–	–	–	–
O=C(NCc1c(O)ccc2ccccc12)c1ccccc1	–	–	–	–	–	–
COc1ccc(S(=O)(=O)Nc2ccc3c(c2)CC(=O)N([C@@H](C)CO)C[C@H](C)[C@H](CN(C)Cc2ccc(Cl)c(Cl)c2)O3)cc1	–	·	·	–	·	·
O=C(O)CCCNC(=O)/C(=C\c1ccc(Cl)cc1)NC(=O)c1ccc(Br)cc1	–	–	–	–	–	–
CCc1nc2oc3ccccc3c(=O)c2c(=O)n1-c1ccccc1	–	–	–	–	53	–
O=C(COC(=O)COc1ccc2c(c1)CCC2)Nc1ccccc1	42	–	–	–	–	–
CC(C)(C)c1ccc(CCC2OCC(C[N+]3(C)CCOCC3)O2)cc1 (stereo unspecified)	·	–	·	·	31	–
Cc1ccc(C(C)C)c(OCc2ccc(C(=O)N/N=C/c3cccc(O)c3O)cc2)c1	·	–	–	·	–	83
Cc1ccc(C)c(OCc2cc(C(=O)N3C[C@@H](C)O[C@@H](C)C3)no2)c1	76	–	125	–	37	–
COc1ccccc1NC(=O)N(C)C[C@H]1Oc2ncc(C#CCN(C)C)cc2C(=O)N([C@@H](C)CO)C[C@@H]1C	–	·	·	–	·	·
Cc1ccc(NC(=O)C(c2ccccc2)N2CCN(CC(=O)N3CCOCC3)CC2)cc1 (stereo unspecified)	–	–	–	–	33	–
Cc1cc(C)n(CC(=O)NNC(=O)CCCOc2ccc(Cl)cc2C)n1	–	–	–	–	–	–
CCOc1ccc2nc(NC(=O)NC3CCCCC3)sc2c1	34	–	–	·	–	–
COc1ccc(C(C(=O)NC2CCCC2)N(C(=O)c2ccoc2C)c2ccc(C)cc2)cc1 (stereo unspecified)	–	–	–	–	–	–
O=C(CSc1nc2ccccc2[nH]1)Nc1ccc2c(c1)OCCO2	–	–	–	117	·	–
CCc1nc(N2CCC3(CC2)OCCO3)c2nnn(Cc3ccccc3)c2n1	–	–	–	–	–	–
COC(=O)c1cnc(SCc2ccc(Cl)cc2)n1C	·	–	–	·	–	–
O=C(Nc1ccc(F)cc1F)c1csc(-c2cccs2)n1	·	–	–	·	35	–
CCOc1ccc(C(=O)O/N=C(\N)c2ccccn2)cc1	–	87.7	·	–	–	66.6
COc1ccc(NC(=O)Nc2ccc3c(c2)C(=O)N([C@@H](C)CO)C[C@@H](C)[C@@H](CN(C)CC2CCCCC2)OCCCC[C@H](C)O3)cc1	–	·	·	89	·	·
